Data published in PubChem BioAssay (NCI).
Compounds without any hit were thinned out: in the full panel of roughly 83,000, 20% have a hit.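 96-well plates, one dose, 48 hours. Percent growth reported; active if below 10.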 Unmarked numbers belong to inactive results. Calls of active or inactive are those of the source.

Columns and labels:
Test in all cases: NCI-60 one-dose screen, 48 h (100 = growth as untreated, 0 = no growth, -100 = all killed)
Conditions in all cases: 10 µM unless noted
[1] = tested on: NCI/ADR-RES ovarian
[2] = tested on: T-47D breast
[3] = tested on: BT-549 breast
[4] = tested on: MDA-MB-435 melanoma
[5] = tested on: SW-620 colon
[6] = tested on: MCF7 breast
[7] = tested on: HCT-116 colon
[8] = tested on: HCC-2998 colon
[9] = tested on: KM12 colon

Row | SMILES | growth [1] [%] | growth [2] [%] | growth [3] [%] | growth [4] [%] | growth [5] | growth [6] | growth [7] | growth [8] [%] | growth [9]
1 | Cc1ccc(P(=O)(O)O)cc1 | 106 | 98.8 | 122 | 107 | 105% | 98.6% | 104% | 103 | 104%
2 | O=P1(N(CCCl)CCCl)NCCCO1 (configuration not stated) | 108 | 113 | 106 | 107 | 102% | 96.8% | 104% | 100 | 111%
3 | CC/C(Cc1ccccc1)=C(\c1ccc(OCCN2CCCC2)cc1)c1ccc(OC(=O)NCc2ccccc2)cc1 | 88.1 | 21.2 | 77.9 | 53.6 | -44.1% (active) | -11.1% (active) | -34.2% (active) | 83.1 | 45.7%
4 | CCN(CC)CCn1c(=O)n(C)c2ccccc21 | 101 | 109 | 124 | 105 | 105% | 102% | 111% | 101 | 99.8%
5 | O=C(NC1=NCC[Se]1)c1ccccc1O | 21.5 | 79.4 | 82.1 | 48.3 | 72.9% | 51.4% | 20.3% | 90 | 71.5%
6 | Cc1ccc(N2CCN(CCC#N)CC2)cc1 | 98.8 | 90.9 | 79 | 101 | 90.3% | 73.8% | 95.7% | 88 | 90%
7 | COc1cc2c(cc1OC)[C@@H]1C(=O)c3ccc4c(c3O[C@@H]1CO2)C[C@H](C(C)C)O4 | 34.9 | 33.2 | 44.8 | 51.4 | 84.7% | 46.3% | 39.4% | 76.1 | 65.6%
8 | CCN1C(=O)NC(=O)C(C)(N2C(=O)c3c(F)c(F)c(F)c(F)c3C2=O)C1=O (configuration not stated) | 17.9 | 23.5 | 35.9 | 21.6 | -77.9% (active) | 13.3% | -38.8% (active) | 40.8 | -59.7% (active)
9 | CCCCOCCOP(=O)(OCCOCCCC)OCCOCCCC | 99.7 | 96.2 | 114 | 101 | 93.3% | 105% | 115% | 102 | 120%
10 | S=P(SP(=S)(c1ccccc1)c1ccccc1)(c1ccccc1)c1ccccc1 | 104 | 103 | 109 | 97.5 | 99.3% | 112% | 109% | 104 | 105%
11 | Oc1ccccc1C=NCCN=Cc1ccccc1O.[Fe] | 104 | 97.7 | 110 | 31.1 | 66.1% | 70.4% | 77% | 111 | 93%
12 | CCC1(CCSC#N)C(=O)NC(=O)NC1=O | 104 | 78.4 | 95.3 | 106 | 106% | 91.2% | 94.1% | 98.2 | 104%
13 | O=[N+]([O-])c1ccc(CI)cc1 | 70.9 | 73.3 | 98.6 | 90.4 | 26.4% | 21.7% | 1.59% (active) | 108 | 106%
